ABCB6 inh MLPCN: ABCB6 transporter inhibitors, primary screen, K562-ABCB6 cells, flow cytometry, MLPCN library. fluorescence ratio to DMSO, % at 10 µM. ATP-binding cassette sub-family B member 6 (Homo sapiens), Q9NP58. actives 0.19% (n = 360,000). K562-ABCB6 porphyrin accumulation, 1 h; hits give low values;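 active = fluorescence ratio to DMSO below 75%, the collection mean minus 3 SD; inconclusive = too few cells collected in the well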;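 note: signal is porphyrin accumulated inside mitochondria; lower ratio means ABCB6 inhibition with less porphyrin fluorescence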
Target sequence (Q9NP58 whole entry, looked up): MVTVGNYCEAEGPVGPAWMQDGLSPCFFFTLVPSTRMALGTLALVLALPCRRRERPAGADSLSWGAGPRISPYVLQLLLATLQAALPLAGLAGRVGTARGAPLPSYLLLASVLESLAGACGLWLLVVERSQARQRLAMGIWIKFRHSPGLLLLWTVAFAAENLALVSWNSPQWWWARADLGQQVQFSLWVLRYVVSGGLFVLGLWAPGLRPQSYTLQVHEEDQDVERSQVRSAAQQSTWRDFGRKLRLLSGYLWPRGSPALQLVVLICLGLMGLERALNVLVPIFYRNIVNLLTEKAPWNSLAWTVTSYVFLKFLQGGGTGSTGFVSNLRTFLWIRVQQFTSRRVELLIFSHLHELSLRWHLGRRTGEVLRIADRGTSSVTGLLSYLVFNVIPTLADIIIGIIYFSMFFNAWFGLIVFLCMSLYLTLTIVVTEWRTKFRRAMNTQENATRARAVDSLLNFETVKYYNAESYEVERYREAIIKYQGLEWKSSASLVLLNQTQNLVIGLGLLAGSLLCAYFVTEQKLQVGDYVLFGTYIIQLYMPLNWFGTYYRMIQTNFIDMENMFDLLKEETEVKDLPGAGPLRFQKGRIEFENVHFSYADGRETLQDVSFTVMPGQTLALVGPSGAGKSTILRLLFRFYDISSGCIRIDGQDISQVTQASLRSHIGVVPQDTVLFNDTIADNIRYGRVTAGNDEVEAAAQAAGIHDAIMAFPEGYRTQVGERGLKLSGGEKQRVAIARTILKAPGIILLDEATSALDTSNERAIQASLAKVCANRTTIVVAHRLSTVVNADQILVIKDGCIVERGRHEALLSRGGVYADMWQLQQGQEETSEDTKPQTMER
Myeloid diff MLP: induction of myeloid progenitor differentiation, primary screen, cell-based, flow cytometry, MLPCN library; actives 1% (n = 360,000); ER-HoxA9 myeloid progenitors, lysozyme-GFP differentiation; calls only at 10 µM;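 active = normalized GFP-positive differentiation at or above the plate's own cutoff, the solvent-only control mean plus 3 SD; inconclusive = no clear call, values can overlap the other calls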;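 note: cells exposed to compound for four days before flow analysis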
Exocytosis inh: LAMP-1 surface exposure blockers, TALL-104 cells – cell-based, flow cytometry, MLPCN library, primary screen; inhibition, % at 10 µM; actives 0.66% (n = 360,000); TALL-104 LAMP-1 surface exposure; cells stimulated with thapsigargin and PMA;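 active = inhibition above about 55%, limit read from the data; inconclusive = no clear call, values can overlap the other calls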
Numbers stand for hits; - = inactive; ? = inconclusive; . = no result shown; + = active, no number. In the library only some 1.8% were active in any assay of this set; here they are far more common.

SMILES	ABCB6 inh MLPCN	Myeloid diff MLP	Exocytosis inh
CCOC(=O)C1(Cc2cccc(OC)c2)CCN(Cc2ccc(OC)c(O)c2)CC1	-	-	-
Cc1ccccc1C(=O)NC1CCN(CC(=O)NC2CCCCC2)CC1	-	-	-
COc1ccc(C)cc1NC(=O)C1CCN(S(=O)(=O)c2ccc3c(c2)NC(=O)CO3)CC1	-	-	-
Cc1ccc(O)c(C=Nc2cc(C)ccc2O)c1	-	+	-
Cc1ccc(NCc2nnc(SCC(=O)NNC(=O)Cc3ccccc3)n2C)cc1	-	+	-
CC[C@@H](C)[C@H](CN[C@H](CNC)C(C)C)NC[C@@H](C)c1ccc(CC(C)C)cc1	-	+	-
CC(C)Cn1c(/C=N/Nc2nc3ccccc3[nH]2)nc2ccccc21	-	+	-
COCCCNC1=C(Cl)C(=O)c2ccccc2C1=O	-	-	56.2
c1cnc2nc3c4ccccc4c4ccccc4c3nc2c1	-	+	-
CCC(=O)N(CC)C1=C(O)c2ccccc2C(=O)C1=O	-	-	92
CCN(C(=O)CSc1nnc(-c2ccc(OC)cc2)n1C(C)C)C1CCS(=O)(=O)C1 (centres undefined)	-	-	-
CC1=NN(C(=O)Cn2nc([N+](=O)[O-])c(Br)c2C)C(O)(C(F)(F)F)C1 (centres undefined)	-	-	-
O=C(NCc1ccco1)c1cccc2c1C(=O)c1ccc(N3CCC(N4CCCCC4)CC3)cc1S2(=O)=O	-	-	-
CCN(C(=O)COC(=O)c1c2c(nc3ccccc13)/C(=C/c1ccccc1)CC(C)C2)C1CCS(=O)(=O)C1 (centres undefined)	-	+	-
COC(=O)c1ccsc1-n1cc(C#N)c(=O)n(C)c1=O	-	-	-
CCOC(=O)/C(C#N)=C\c1cc(C)n(-c2ccccc2)c1C	-	-	-
CCCn1nc(C(=O)Nc2cccc(S(=O)(=O)N(C)c3ccccc3)c2)c2ccccc2c1=O	-	-	-
O=C(N/C(=C/c1ccc(Cl)cc1)c1nc2ccccc2[nH]1)c1ccco1	-	-	-
COc1ccc(OC)c(S(=O)(=O)N2CCC(C(=O)NCc3ccccc3OC)CC2)c1	-	-	-
COc1ccc(-n2nnnc2C(CCc2ccccc2)N2CCN(C/C=C/c3ccccc3)CC2)cc1 (centres undefined)	-	-	-
N#CC(C#N)=c1ccc2c(c1)NC1(CCCCC1)N=2	-	+	-
CCCN1CCc2c(sc3nc(SC)n(-c4ccccc4)c(=O)c23)C1	-	.	-
COc1ccc(C(=O)/C=C/c2ccc(OC)c(Cn3nnc4ccccc43)c2)cc1	-	+	-
CN(/N=C/c1cc(Cl)ccc1O)C1=NS(=O)(=O)c2ccccc21	-	.	-
CCSC1(SCC)N=C(N)C2(C#N)C(c3ccc(F)cc3)C12C#N (centres undefined)	-	-	69
SMILES	ABCB6 inh MLPCN	Myeloid diff MLP	Exocytosis inh
CCN1CCc2c(sc(NC(=O)c3ccc(S(=O)(=O)N(C)CC4CCCO4)cc3)c2C(N)=O)C1 (centres undefined)	-	-	-
CC(=O)CC(c1ccccc1)S(=O)(=O)c1ccc([N+](=O)[O-])cc1 (centres undefined)	-	+	-
COc1ccccc1NC(=O)c1ccc(NC(=O)CSc2nncn2C)cc1	-	-	-
COc1cccc(-c2nn(C)c3sc(C(=O)N4CCN(c5ccccn5)CC4)cc23)c1	-	+	-
CCCn1c(CN2CCN(C(=O)c3ccco3)CC2)nc2cc(S(=O)(=O)N(C)C)ccc21	-	-	-
Cc1cccc2cc(CN(CCCN(C)C)C(=S)NCCc3ccccc3)c(=O)[nH]c12	-	-	-
O=C(c1ccco1)N1CCN(c2ccc([N+](=O)[O-])c(N3CCOCC3)c2)CC1	-	-	-
CN(C)S(=O)(=O)c1cccc(NC(=O)c2ccc3c(c2)S(=O)(=O)N=C2CCCCCN23)c1	-	-	-
CN(C)c1ncnc2c1ncn2[C@H]1CN(Cc2cccnc2)C[C@@H](CO)O1	-	-	-
COCc1cccc(-c2csc(C(O)c3cccc(OC)c3)n2)c1 (centres undefined)	-	-	-
CSCCC(NC(=O)COc1ccccc1)C(=O)N1CCCCCC1 (centres undefined)	-	-	-
Cc1cc(C(N)=O)c2ccccc2n1	-	-	-
COc1ccc(NC(=O)Nn2cnnc2)cc1OC	-	-	-
Cc1cc2oc(=O)cc(CN(C)Cc3cccc(F)c3)c2cc1C	-	-	-
Cc1c(C(=O)Nc2ccc(S(N)(=O)=O)cc2)oc2ccc(Cl)cc12	-	-	-
O=C(NCc1ccc(F)cc1)c1cccc2c1C(=O)c1ccc(N3CCC(N4CCCCC4)CC3)cc1S2(=O)=O	-	+	-
Cc1cc(N2CCCC2)ccc1/C=N/n1cnnc1	-	+	-
CCOC(=O)/C(C#N)=C/c1cc(C)n(-c2ccc(C)cc2)c1C	-	-	86
COC(C[C@@H]1O[C@H]1[C@@H](O)COCc1ccccc1)OC	-	-	-
CCOC(=O)C1(Cc2cccc(F)c2)CCN(Cc2ccc(COC)o2)CC1	-	-	-
N=c1oc2ccc3ccccc3c2cc1-c1nnc2n1CCCCC2	-	-	-
COc1cc(-c2nc(-c3ccc(NC(=O)c4ccc5c(c4)OCO5)cc3)no2)cc(OC)c1OC	-	-	-
O=C(CCn1c(=O)oc2ccccc21)Nc1ccc(N2CCOCC2)cc1	-	-	-
O=C(CSc1nc2ccccc2c(=O)n1CCCN1CCOCC1)Nc1ccc(Br)cc1	-	-	-
C[C@H](CO)N1C[C@H](C)[C@@H](CN(C)C(=O)Nc2ccc3c(c2)OCO3)Oc2ccc(NS(=O)(=O)c3ccc(F)cc3)cc2C1=O	-	-	-
SMILES	ABCB6 inh MLPCN	Myeloid diff MLP	Exocytosis inh
COc1ccc(OC(=O)N2C/C(=C/c3ccccc3)C(=O)/C(=C\c3ccccc3)C2)cc1	-	.	61.6
Cc1cnc(C(=O)OCC(=O)C23CC4CC(CC(C4)C2)C3)cn1	-	+	-
O=C(NCC(=O)N1CCCCCCC1)c1ccc(Cl)c(Cl)c1	-	-	-
Cc1ccc2nc(SCC(=O)Nc3cccc(S(N)(=O)=O)c3)[nH]c2c1	-	-	-
COCCCNc1nccn2ccnc12	-	-	-
O=C1/C(=C\c2cccc(O)c2O)SC(=S)N1Cc1ccccc1	-	-	-
CN1CCN(c2nc(-c3ccncc3)nc3ccccc23)CC1	-	-	-
COc1cccc(C(=O)NCC2CCCN(C(=O)Cc3cccc(C)c3)C2)c1OC (centres undefined)	-	-	-
O=C(CCCSc1nc2ccccc2[nH]1)Nc1nnc(-c2ccccc2)o1	-	+	-
COC(=O)c1cc2c(cc1NC(=O)CSCCc1ccccn1)OCO2	-	+	-
Cc1ccc(Nc2c(-c3ccco3)nc3ccccn23)cc1	-	-	-
CC1OC2CC(=O)OC2C2=C1C(=O)c1c(O)cccc1C2=O (centres undefined)	-	-	86
COc1ccc(C2c3c(-c4ccccc4O)n[nH]c3C(=O)N2CCc2ccc(OC)c(OC)c2)cc1 (centres undefined)	-	-	-
CCc1ccc(OCC(=O)N2CCN(c3ccccn3)CC2)c(Br)c1	-	-	-
Cc1cccc(C)c1NC(=O)C1(C)CN(S(C)(=O)=O)CC(=O)N1CCc1ccccc1F (centres undefined)	.	-	-
COc1ccc(C(=O)COc2ccc(C(C)=O)cc2OC)cc1OC	-	-	-
